# Compounds with a hit are over-represented: about 3.1% of the library has one in this group of screens.
# FAS-TE inh: FAS thioesterase domain inhibitors, primary screen, biochemical, fluorescence intensity, uHTS; Fatty acid synthase (Homo sapiens), P49327; recombinant FAS-TE, OMFH fluorogenic substrate, fluorescence endpoint; inhibition, % at 15 µM; actives 0.67% (n = 360,000); AID 602261, 2012;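 active = compounds whose normalised, plate-corrected inhibition of enzyme fluorescence in the single-dose primary screen is 50% or more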
# NadD block: inhibitors of S. aureus NadD, primary screen, biochemical, colorimetric, uHTS; Nicotinate-nucleotide adenylyltransferase NadD (Staphylococcus aureus N315); purified NadD enzyme, colorimetric absorbance read-out; inhibition, % at 20 µM; actives 0.78% (n = 360,000); in the data active = inhibition above about 26%
# Calb FLC: C. albicans growth inhibition with fluconazole, primary screen, CaCi-2 strain, Alamar Blue fluorescence; C. albicans CaCi-2 (fluconazole-resistant clinical isolate) + fluconazole, 48 h; growth inhibition, % (no concentration beside the values); actives 0.57% (n = 300,000);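 active = growth inhibition above about 58% in most replicates, limit read from the data, passing the limit was not always enough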;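 also: all wells also contain fluconazole at 8 µg/ml as a sub-toxic cotreatment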
# SUMO Mot1 rescue: yeast Mot1-301 growth rescue at high temperature, primary screen, SUMOylation pathway inhibitor project, S. cerevisiae, ATP luminescence, 38.5C; S. cerevisiae Mot1-301 growth rescue; percent above DMSO median, 100 means doubled; growth rescue, % at 18.8 µM; actives 1% (n = 320,000); AID 2716, 2010;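 active = every valid replicate shows activation above 250% relative to neutral control wells; inactive = the rest, any valid replicate at or below 250%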
# ATG4B inhibitor: ATG4B protease inhibitors, primary screen, biochemical, fluorescence, uHTS; Cysteine protease ATG4B (Homo sapiens), Q9Y4P1; ATG4B cleavage of LC3-PLA2, NBD-HPC fluorescence, 1 h; inhibition, % at 8.33 µM; actives 0.51% (n = 340,000); AID 504462, 2011; in the data active = inhibition above about 40%
# FAS-TE inh conf: FAS thioesterase domain inhibitors, confirmation, biochemical, fluorescence intensity, single concentration. shares compounds with FAS-TE inh. recombinant FAS-TE, OMFH fluorogenic substrate. inhibition, % at 15 µM. actives 45% (n = 2,300). AID 624325, 2012;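 active = compounds inhibiting the enzyme by at least 50% at 15 µM in any one of the replicates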
# Numbers stand for hits; . = inactive; ? = inconclusive; / = not tested or not shown.
SMILES,FAS-TE inh,NadD block,Calb FLC,SUMO Mot1 rescue,ATG4B inhibitor,FAS-TE inh conf
CCOCCCn1c(SCC(=O)Nc2ccc3[nH]c(=O)[nH]c3c2)nc2ccccc2c1=O,.,.,.,.,.,/
CCN(CC(=O)NCc1cccs1)S(=O)(=O)c1ccc([N+](=O)[O-])cc1,52,.,.,.,.,52
CCCNC(=O)CCCN1C(=O)c2ccccc2Sc2ncccc21,.,.,.,.,.,/
Cc1cccc(Nc2nnc(-c3ccc(N4CCOCC4)c([N+](=O)[O-])c3)c3ccccc23)c1,82,.,.,.,.,.
CC1CCCN(C(=O)COC(=O)c2cc([N+](=O)[O-])ccc2N2CCOCC2)C1 (stereo not given),81,.,.,.,.,84
CCN(CC)C(=O)[C@H]1CC(CC(=O)NC(C)(C)C)C(=O)N2CCc3c([nH]c4ccccc34)[C@]12C (stereo not given in full),.,.,/,.,.,/
COc1cccc(-c2cc3nc4c(c(N5CCC6(CC5)OCCO6)n3n2)CCC4)c1,55,.,?,/,.,.
COC(=O)[C@]1(Cc2ccccc2)N[C@H](c2ccc(-c3ccccc3)cc2)[C@@H]2C(=O)N(C)C(=O)[C@@H]21,56,.,.,.,.,.
C[C@@]12C(=O)Nc3ccc(Br)cc3C(=O)N1[C@H]1c3cc(Cl)ccc3OC[C@@H]1[C@@H]2c1ccccc1,94,.,/,.,.,.
COc1ccc(-n2cnc3c(sc4nc(N5CCOCC5)c5c(c43)CCCC5)c2=O)cc1,63,.,.,.,.,.
CC(C)n1c(CN(C)Cc2ccccc2)nc2c1c(=O)n(C)c(=O)n2C,/,/,.,.,.,/
O=S(=O)(c1ccc(-c2csc(-c3cccnc3)n2)cc1)N1CCCCC1,77,.,.,.,.,83
Cc1nc2ccc(NC(=O)c3cc([N+](=O)[O-])cc([N+](=O)[O-])c3Cl)cc2s1,70,34,/,.,.,89
Cc1cc(-c2ccccc2)nc(N/N=C/c2ccc(O)cc2O)n1,.,.,.,.,.,/
CCc1ccc(OCC(=O)Nc2ccncc2)cc1,.,.,.,.,.,/
COC(=O)c1ccccc1NC(=O)COc1ccc(S(=O)(=O)NC(C)C)cc1,.,.,.,.,.,/
CC(C)n1c(O)c(N=NC(=O)C2COc3ccccc3O2)c2ccccc21 (stereo not given),.,.,.,.,.,/
COc1ccc(/C=N/NC(=O)c2cccc([N+](=O)[O-])c2)cc1O,.,.,.,.,.,/
COc1ccc(CCn2c(=N)c(S(=O)(=O)c3ccc(C)cc3)cc3c(=O)n4ccccc4nc32)cc1,59,.,.,.,.,.
CC(C)(C)C1N=C(c2ccc3ccccc3c2)OC1=O (stereo not given),.,.,/,.,.,/
CC(=O)N1c2ccc(S(=O)(=O)NCC3CCC(C(=O)N4CC(C)CC(C)C4)CC3)cc2CC1C (stereo not given),.,.,.,.,.,/
O=C(COC(=O)CCc1ccccc1)Nc1cc([N+](=O)[O-])ccc1F,73,.,.,.,.,67
CCOC(=O)C1CCN(C(=O)COC(=O)c2cc([N+](=O)[O-])ccc2N2CCOCC2)CC1,70,.,.,.,.,71
CCN(CC)C(=O)Cn1cc(C(=O)C(=O)N(C)C2CCN(C)CC2)c2ccccc21,.,.,.,.,.,/
CCC(C)n1c(=S)[nH]c2c(sc3ccc([N+](=O)[O-])cc32)c1=O (stereo not given),54,.,.,.,.,51
Cc1ccc(C(=O)O/N=C(\N)Cc2cccs2)cc1[N+](=O)[O-],62,.,.,.,.,76
COC(=O)c1ccsc1-n1cc(C#N)c(=O)n(C)c1=O,.,.,.,.,.,/
CCn1cc([N+](=O)[O-])c(C(=O)N2N=C(c3ccccc3)CC2c2ccc([N+](=O)[O-])cc2)n1 (stereo not given),63,.,.,.,.,47

# Screening data from PubChem BioAssay.
